# Measurements: PubChem BioAssay (NCI)
# Compounds without any hit were thinned out: in the full panel of roughly 83,000, 20% have a hit.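 Assay: single dose, 48 h. Readout: percent growth (0 = no net growth; negative = cell death). Active: <10.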 A number with no mark means an inactive call. Calls of active or inactive are those of the source.
# System: HCT-116 colon
# Experiment: NCI-60 one-dose screen, 48 h (100 = growth as untreated, 0 = no growth, -100 = all killed)
# Settings: 10 µM unless noted
# Description: Growth inhibition of the HCT-116 human tumor cell line is measured as a screen for anti-cancer activity. Cells are grown in 96 well plates and exposed to the test compound for 48 hours. Compounds are tested at a single concentration, which is 10^-5 M for most compounds. The reported endpoint is percent growth (GI% or GIPRCNT), where numbers from 0 - 100% represent growth inhibition, and numbers from -100% - 0 represent cell death. For example, a value of 40 represents 60% growth inhibition. A value of 0 means no net growth occurred over the course of the experiment. A value of -40 indicates 40% of cells at the beginning of the experiment died by the end of the experiment. A value of -100 means all cells are dead at the end of the experiment.
# NCI-60 Human Tumor Cell Lines Screen was performed using the standard one-dose NCI protocol, which is described in more detail at https://dtp.cancer.gov/discovery_development/nci-60/default.htm.
# Compounds with GIPRCNT values below 10 were considered active. Activity score was based on GIPRCNT using the following formula: […]
# Score is 0 for GIPRCNT values of 100 or above, 50 for GIPRCNT values of 0, and 100 for GIPRCNT values of -100.
row,SMILES,growth
1,CCCOc1ccc2c(c1)CC[C@@H]1[C@@H]2CC[C@@]2(C)[C@H]1CC[C@]2(C)O,83.9%
2,CCOc1cccc(C2CC(=O)Nc3cc4c(cc32)OCO4)c1 (stereo not given),80.7%
3,CCOC(=O)c1c(C)nc(C)c(C(=O)OCC)c1-c1cccnc1,90%
4,CCCCN(CCCC)CCCOC(=O)c1ccc(N)cc1,58.4%
5,COC1CC2CCC(C)C(O)(O2)C(=O)C(=O)N2CCCCC2C(=O)OC(C(C)CC2CCC(O)C(OC)C2)CC(=O)C(C)C=C(C)C(O)C(OC)C(=O)C(C)CC(C)/C=C/C=C/C=C1C (stereo not given),49.5%
6,CSc1nc2c(c(=O)n1C)C(c1ccccc1)C1=C(N2)/C(=C/c2ccccc2)CCC1 (stereo not given),39.5%
7,COc1ccc(-c2cnnn2-c2cc(OC)c3c(c2)OCO3)cc1,13.6%
8,COc1ccc(-c2nnc(COc3ccc(NC(=O)Nc4cc(C(F)(F)F)cc(C(F)(F)F)c4)cc3F)o2)cc1,2.49% (active)
9,O=C(Nc1ccncc1)C(=O)c1cn(S(=O)(=O)c2cccc(F)c2)c2ccccc12,19.5%
10,Cc1c(C(N)=O)sc2c1c(=O)n(Cc1ccccc1)c1nnc(SCC(=O)Nc3ccc(Cl)cc3)n21,2.83% (active)
11,c1coc([C@@H]2C[C@@H]3Cc4ccc5ccccc5c4N2O3)c1,99.2%
12,COc1ccc2c(c1)nc(N)c1c3cc(C)c(C)cc3cn21,49.6%
13,c1ccc(-n2nnnc2-c2cccc3ccccc23)cc1,14.9%
14,COc1cccc2c1O/C(=C\c1c([N+](=O)[O-])ncn1C)C2=O,83.3%
15,COC(=O)C[C@@H]1CC=CC(=O)/C1=C(O)/C=C/c1ccccc1,-92.2% (active)
16,Nc1nc(Cl)c2[nH]cnc2n1,104%
17,COc1cc(C2C=C(c3ccc(C)cc3)Nc3nc(SC)[nH]c(=O)c32)ccc1Oc1ccnc2cc(Cl)ccc12 (stereo not given),64.5%
18,CCCCSc1cc(C)nc(N)n1,90.7%
19,O=C(Cc1ccccn1)C(F)(F)C(F)(F)C(F)(F)F,104%
20,COc1ccc(C(=O)Nc2nc(-c3ccc(Cl)cc3)cs2)cc1,109%

row,SMILES,growth
1,CN1COc2ccc3ccccc3c2C1,93.1%
2,CC[C@]1(O)CC2CN(CCc3c([nH]c4ccccc34)[C@@](C(=O)OC)(c3cc4c(cc3OC)N(C)[C@H]3[C@@](O)(C(=O)OC)[C@H](OC(C)=O)[C@]5(CC)C=CCN6CC[C@]43[C@@H]65)C2)C1 (stereo not given in full),1.69% (active)
3,CC(C)[C@]12O[C@H]1[C@@H]1O[C@]13[C@]1(O[C@H]1C[C@H]1C4=C(CC[C@@]13C)C(=O)OC4)[C@@H]2OC(=O)CN(C)C,4.59% (active)
4,CCN1C(=O)c2ccc3c4c(ccc(c24)C1=O)C(=O)N(CCCNCc1ccccc1OC)C3=O,-79% (active)
5,CC(C)(C)c1cc(O)c(O)c(C(C)(C)C)c1,15.8%
6,Clc1ncn[nH]1,108%
7,NNC(=O)C1CC2c3ccccc3C1c1ccccc12 (stereo not given),108%
8,O=C(/C=C/c1ccccc1)CC(c1ccccc1)N1CCOCC1 (stereo not given),-97% (active)
9,Cc1cc2cn3c4cccnc4[nH]c(=O)c3c2cc1C,-85.3% (active)
10,CSC1=Nc2c(c(C)c(-c3ccccc3)n2CCCN2CCCCC2)C2=NC(=O)C[C@H](C)N12,42.9%
11,O=C1/C(=C/c2ccc3cccc(Cl)c3n2)SC(=S)N1CCc1ccc(O)cc1,99.2%
12,O=C1NCN(CCO)CN1,106%
13,O=Cc1c[nH]c2ccc(NC(=O)OCc3ccccc3)cc12,98.9%
14,O=C(Nc1ncc([N+](=O)[O-])s1)c1cccc([N+](=O)[O-])c1,34.1%
15,O=C(/C=C/c1cc2ccccc2[nH]c1=O)c1ccc(Cl)cc1,2.8% (active)
16,O=C1Cc2cc(CCn3cncn3)c(Cl)cc2N1,79%
17,CCC1(c2ccccc2)Oc2ccccc2-n2c(C#N)c3ccccc3c2C1=O (stereo not given),86.7%
18,CC(=O)Oc1ccc(C23c4ccccc4C2(OC(C)=O)c2cc(OC(C)=O)ccc23)cc1 (stereo not given),61.6%
19,Clc1ccccc1[C@@H]1C[C@@H]2Cc3cc(Br)c4ccccc4c3N1O2,20.3%
20,COc1cc2c(cc1OCCCOc1ccc(-c3cc4ccccc4c4ccccc34)cc1)N=C[C@@H]1CCCN1C2=O,-23.1% (active)
